From PubChem
FBW7 act – human FBW7 E3 ligase activation, primary screen | AlphaScreen FBW7–phospho-cyclin E peptide binding, activator screen | normalized activity (activation), % at 26.1 µM | Q969H0 | AID 1259310 | hit rate 0.13% among 650,000; in the data active = normalized activity above about 1.9%;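 also: purified mutant Fbw7 with reduced substrate affinity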
Target sequence (Q969H0 whole entry, looked up): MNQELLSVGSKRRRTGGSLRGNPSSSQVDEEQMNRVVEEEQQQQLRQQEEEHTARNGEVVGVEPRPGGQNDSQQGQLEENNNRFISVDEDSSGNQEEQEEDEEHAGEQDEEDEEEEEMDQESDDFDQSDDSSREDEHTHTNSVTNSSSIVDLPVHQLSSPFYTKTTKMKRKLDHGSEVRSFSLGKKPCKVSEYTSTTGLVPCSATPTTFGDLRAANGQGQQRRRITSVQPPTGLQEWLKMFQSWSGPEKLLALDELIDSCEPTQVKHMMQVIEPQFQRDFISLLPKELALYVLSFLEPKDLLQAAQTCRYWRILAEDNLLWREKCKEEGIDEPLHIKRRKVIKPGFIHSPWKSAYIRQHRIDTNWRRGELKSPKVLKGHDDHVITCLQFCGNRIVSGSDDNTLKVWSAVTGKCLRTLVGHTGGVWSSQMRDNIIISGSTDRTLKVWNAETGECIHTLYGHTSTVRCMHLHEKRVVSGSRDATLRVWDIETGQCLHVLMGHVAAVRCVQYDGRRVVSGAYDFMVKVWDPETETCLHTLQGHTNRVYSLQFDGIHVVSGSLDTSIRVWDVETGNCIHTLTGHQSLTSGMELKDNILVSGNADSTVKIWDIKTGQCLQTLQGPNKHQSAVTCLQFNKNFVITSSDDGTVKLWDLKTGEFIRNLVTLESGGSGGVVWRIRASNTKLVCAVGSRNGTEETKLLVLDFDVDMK
MITF primary – inhibitors of human MITF; O75030; AlphaScreen MITF homodimerization, bead proximity signal; inhibition, % at 2.6 µM; hit rate 0.91% among 650,000; AID 1259374; in the data active = inhibition above about 50%
TEAD-YAP inh – TEAD-YAP interaction inhibition; AID 1259422; inhibition, % at 9.12 µM; HEK-TIYL cells, TEAD-Gal4/YAP UAS-luciferase luminescence; hit rate 1.4% among 640,000; in the data active = inhibition above about 32%
GPR151 activ – activates the human receptor GPR151. Q8TDV0. PathHunter beta-arrestin GPR151 cells, luminescence. activation, % at 11.2 µM. hit rate 1% among 650,000. AID 1508602; in the data active = activation above about 4.9%
MITF inh conf – confirmation of human MITF inhibitors. hit rate 16% among 4,700. AlphaScreen MITF homodimerization, biotin/His-MITF beads. inhibition, % at 2.6 µM. shares compounds with MITF primary;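 active = inhibition above a cutoff derived from the DMSO control wells, cut at about 28% in these data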;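 also: inhibitors lower the bead chemiluminescence by keeping MITF from dimerizing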
AS interf DR – counter-screen: compounds optically interfering with AlphaScreen; IC50, µM; AlphaScreen optical interference counterscreen, cell-free; shares compounds with MITF primary; hit rate 6% among 480; call rule not given here
AlphaScreen intf2 – optically interferes with AlphaScreen signal; shares compounds with MITF primary; LysRS AlphaScreen counterscreen, signal interference, triplicate; inhibition, % at 2.6 µM; hit rate 7.6% among 4,700;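 active = inhibition above a cutoff derived from the DMSO control wells, cut at about 30% in these data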
Hits are given with their value. Compounds with a hit are over-represented: about 3.5% of the library has one in this group of screens.

Results for COc1cc(CN2CCN(C(=O)CC(C)C)CC2)cc(OC)c1OC ?
FBW7 act: inactive; MITF primary: 70; TEAD-YAP inh: inactive; GPR151 activ: inactive; MITF inh conf: inactive; AlphaScreen intf2: inactive

What do the screens show for `CCOC(=O)N1CCN(CC(=O)N2c3ccccc3CC2C)CC1` (stereo not drawn)?
FBW7 act: inactive; MITF primary: 67; TEAD-YAP inh: inactive; GPR151 activ: inactive; MITF inh conf: inactive; AlphaScreen intf2: inactive

How did Cc1nc2c(C(=O)NC3CCCC3)cnn2c(C)c1Cc1ccc(F)cc1 do in these assays?
FBW7 act: inactive; MITF primary: inactive; TEAD-YAP inh: inactive; GPR151 activ: inactive

Results for COc1ccc(N2C(=O)NC(=O)/C(=C\c3ccc(N4CCCC4)cc3)C2=O)cc1 ?
FBW7 act: inactive; MITF primary: inactive; TEAD-YAP inh: inactive; GPR151 activ: inactive

How did O=[N+]([O-])c1ccccc1CN1CCN(C/C=C/c2ccccc2)CC1 do in these assays?
FBW7 act: inactive; MITF primary: 58; TEAD-YAP inh: inactive; GPR151 activ: inactive; MITF inh conf: inactive; AlphaScreen intf2: inactive

Results for Cc1[nH]c2ccccc2c1SCCNC(=O)c1ccncc1 ?
FBW7 act: inactive; MITF primary: 62; TEAD-YAP inh: inactive; GPR151 activ: inactive; MITF inh conf: inactive; AlphaScreen intf2: inactive

How did COc1cc(CN2CCN(C/C=C/c3ccccc3)CC2)cc(OC)c1OC do in these assays?
FBW7 act: inactive; MITF primary: 67; TEAD-YAP inh: inactive; GPR151 activ: inactive; MITF inh conf: inactive; AlphaScreen intf2: inactive

What do the screens show for `CN1CCCN(CC(=O)N2CCc3ccccc32)CC1`?
FBW7 act: inactive; MITF primary: 77.6; TEAD-YAP inh: inactive; GPR151 activ: inactive; MITF inh conf: inactive; AlphaScreen intf2: inactive

How did Fc1ccc(Cn2cc(/C=N/n3cnnc3)c3ccccc32)cc1 do in these assays?
FBW7 act: inactive; MITF primary: inactive; TEAD-YAP inh: inactive; GPR151 activ: inactive

Results for COc1ccc(S(=O)(=O)/N=C2/C=C(Nc3ccccc3)C(=O)c3ccccc32)cc1 ?
FBW7 act: inactive; MITF primary: inactive; TEAD-YAP inh: inactive; GPR151 activ: inactive

How did COc1ccc(CN2CCN(C(=O)c3ccncc3)CC2)c(OC)c1OC do in these assays?
FBW7 act: inactive; MITF primary: 51; TEAD-YAP inh: inactive; GPR151 activ: inactive; MITF inh conf: inactive; AlphaScreen intf2: inactive

Results for O=C(Nc1ccc(-c2cn[nH]n2)cc1)C1COc2ccc(Cl)cc2C1 (stereo not drawn) ?
FBW7 act: inactive; MITF primary: inactive; TEAD-YAP inh: inactive; GPR151 activ: inactive

How did COc1cccc(CN2CCN(C3CCN(Cc4ccccc4)CC3)CC2)c1 do in these assays?
FBW7 act: inactive; MITF primary: inactive; TEAD-YAP inh: inactive; GPR151 activ: inactive

How did CCCCCCN(CCCCCC)CC(=O)Nc1c(C)c(CC)nc2ccccc12 do in these assays?
FBW7 act: inactive; MITF primary: 69; TEAD-YAP inh: inactive; GPR151 activ: inactive; MITF inh conf: inactive; AlphaScreen intf2: inactive

How did CCOc1cc(CN2CCN(Cc3cc(OC)c(OC)c(OC)c3)CC2)ccc1OC do in these assays?
FBW7 act: inactive; MITF primary: 71; TEAD-YAP inh: inactive; GPR151 activ: inactive; MITF inh conf: inactive; AlphaScreen intf2: inactive

What do the screens show for `CCCCCOC(=O)COc1ccc2c(=O)c(-c3ccc(OC)c(OC)c3)c(C(F)(F)F)oc2c1`?
FBW7 act: inactive; MITF primary: inactive; TEAD-YAP inh: inactive; GPR151 activ: inactive

How did CNC(=O)c1ccccc1Nc1cc(Nc2ccc(C(=O)NC[C@H](O)C(=O)N(C)C)cc2OC)ncc1C(F)(F)F do in these assays?
FBW7 act: inactive; MITF primary: inactive; TEAD-YAP inh: inactive; GPR151 activ: inactive

What do the screens show for `NC(=O)NC(=O)CC1S/C(=N/N=C2\CSC(=O)N2)NC1=O` (stereo not drawn)?
FBW7 act: inactive; MITF primary: 96; TEAD-YAP inh: inactive; GPR151 activ: inactive; MITF inh conf: 72; AlphaScreen intf2: 100

What do the screens show for `CC1(CCC(=O)NCc2ccc(C(F)(F)F)cc2)CCC(=O)N1` (stereo not drawn)?
FBW7 act: inactive; MITF primary: inactive; TEAD-YAP inh: inactive; GPR151 activ: inactive

How did CC1=CC(C)(C)N(S(C)(=O)=O)c2ccc(OS(C)(=O)=O)cc21 do in these assays?
FBW7 act: inactive; MITF primary: inactive; TEAD-YAP inh: inactive; GPR151 activ: inactive

Results for O=C(Nc1nc(-c2ccccn2)cs1)C12CC3CC(CC(O)(C3)C1)C2 ?
FBW7 act: inactive; MITF primary: 54.5; TEAD-YAP inh: inactive; GPR151 activ: inactive; MITF inh conf: 60.9; AlphaScreen intf2: 100.3

How did CCOC(=O)C1=C(N)OC2=C(C(=O)CCC2)C1c1ccc(Cl)cc1 (stereo not drawn) do in these assays?
FBW7 act: inactive; MITF primary: 89; TEAD-YAP inh: inactive; GPR151 activ: inactive; MITF inh conf: inactive; AlphaScreen intf2: inactive

How did O=C(O)c1ccc2c3c(ccc(C(=O)O)c13)C(=O)NC2=O do in these assays?
FBW7 act: inactive; MITF primary: inactive; TEAD-YAP inh: inactive; GPR151 activ: inactive

How did CC(=O)CSc1nnc(C)n1Cc1ccccc1 do in these assays?
FBW7 act: inactive; MITF primary: inactive; TEAD-YAP inh: inactive; GPR151 activ: inactive

What do the screens show for `O=C(CNC1CCCCC1)Nc1ccccc1N1CCCCC1`?
FBW7 act: inactive; MITF primary: 54; TEAD-YAP inh: inactive; GPR151 activ: inactive; MITF inh conf: inactive; AlphaScreen intf2: inactive

What do the screens show for `COc1ccc(CCNc2ccnc(NCc3ccc4c(c3)OCO4)n2)cc1`?
FBW7 act: inactive; MITF primary: inactive; TEAD-YAP inh: inactive; GPR151 activ: inactive

What do the screens show for `C=CCN1C(=O)/C(=C\c2ccn(-c3cccc([N+](=O)[O-])c3)c2)C(=O)NC1=S`?
FBW7 act: inactive; MITF primary: inactive; TEAD-YAP inh: inactive; GPR151 activ: inactive

What do the screens show for `NC(=O)Cn1nnc(-c2ccccc2NC(=O)C2CCCCC2)n1`?
FBW7 act: inactive; MITF primary: 84.2; TEAD-YAP inh: inactive; GPR151 activ: inactive; MITF inh conf: inactive; AlphaScreen intf2: inactive

Results for Cn1c(-c2ccc(Cl)cc2)cnc1NCc1ccc(C#N)cc1 ?
FBW7 act: inactive; MITF primary: 54; TEAD-YAP inh: inactive; GPR151 activ: inactive; MITF inh conf: inactive; AlphaScreen intf2: inactive

Results for COc1nc(N2CCOCC2)nc(N2CCOCC2)n1 ?
FBW7 act: inactive; MITF primary: inactive; TEAD-YAP inh: inactive; GPR151 activ: inactive

Results for C=CCN(c1ccccc1)S(=O)(=O)c1ccc(F)c(C(=O)Nc2ccc(CC)cc2)c1 ?
FBW7 act: inactive; MITF primary: inactive; TEAD-YAP inh: inactive; GPR151 activ: inactive
